Assay outcomes: PubChem, National Center for Advancing Translational Sciences (NCATS)
CHX counter: counter-screen hit for Shiga toxin inhibitors, cycloheximide; cell reporter, cycloheximide protein synthesis inhibition counterscreen; max response, %; hit rate 12% among 300,000; AID 2314; in the data active = max response mostly above about 13%, no sharp cut-off; inactive = mostly below about 14%; also: read at 38.3 µM for the half of the compounds with a filed dose
Sm TGR inh: inhibitors of Schistosoma mansoni thioredoxin glutathione reductase; purified TGR, DTNB reduction, TNB absorbance 405 nm; Potency, µM (titrated, usually from 114 µM), actives largely listed as inhibitors; hit rate 3% among 360,000; also: nearly all actives have a fitted effect of over 60% in size
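First, TGR (20 nM dispensed) and NADPH were mixed with compound. Second, a 15 min room-temperature incubation followed. Third, further NADPH and then DTNB were added to start the reaction. Finally, TNB absorbance was monitored kinetically.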
Shiga toxin inh: blocks Shiga toxin action in Vero cells; Vero cells, Shiga toxin protein synthesis inhibition reporter; inhibition, % at 38.7 µM; hit rate 9.2% among 290,000; AID 2315; in the data active = inhibition mostly above about 28%, no sharp cut-off; inactive = mostly below about 43%
TbPYK inhibitor: blocks Trypanosoma brucei pyruvate kinase; AID 624173; TbPYK enzyme, Kinase-Glo Plus ATP luminescence, 45 min; Potency, µM (top dose mostly 76.8 µM), usual class: inhibitors; hit rate 0.12% among 410,000; Q57TT1; also: nearly all actives have a fitted effect of over 50% in size
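Enzyme and substrate buffer are dispensed first and compound is pin-transferred. ADP at 130 uM final then starts the reaction, which runs 45 min at room temperature. Detection reagent is added for 10 min before luminescence is imaged.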
LmPK inhibitor: inhibitors of Leishmania mexicana pyruvate kinase; Q27686; purified LmPK, Kinase-Glo ATP luminescence, 1 h; Potency, µM (series often up to 57.5 µM), hits mostly inhibitors; hit rate 0.37% among 290,000
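0.1 nM LmPK, 0.5 mM PEP, 0.1 mM ADP; 50 mM imidazole pH 7.2, 7 mM MgCl2, 50 mM KCl; 1 h RT. Kinase-Glo luminescence readout, normalized to no-enzyme (full inhibition) and uninhibited wells.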
Giardia FBPA inh-1: inhibitors of Giardia lamblia fructose-1,6-bisphosphate aldolase. purified Giardia FBPA. hit rate 0.71% among 290,000. A8B2U2. Potency, µM (series often up to 59.6 µM), most hits filed as inhibitors; also: nearly all actives have a fitted effect of over 55% in size
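40 nM FBPA preincubated 10 min at RT with compound (up to 57.5 uM final), then substrate plus GAPDH/TPI/NAD/arsenate coupling and diaphorase/resazurin added. Fluorescence read after 20 min at RT, 525/598 nm.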
Giardia growth: Giardia lamblia growth inhibition. AID 2785. Giardia lamblia trophozoite growth inhibition. hit rate 5% among 1,500. Potency, µM (highest dose often 57.5 µM), usual class: inhibitors. shares compounds with Giardia FBPA inh-1;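 also: trophozoites exposed to compound for 48 h at 37 °C; nearly all actives have a fitted effect of over 70% in size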
Mammal cell tox: mammalian cytotoxicity of Giardia aldolase inhibitor hits; hit rate 4% among 1,500; shares compounds with Giardia FBPA inh-1; Potency, µM (highest dose often 57.5 µM), usual class: inhibitors; mammalian cell viability counter-screen, qHTS;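 also: Chinese hamster ovary cells used as mammalian cytotoxicity surrogate; viability measured as cellular ATP by luminescence; compound exposure lasted 48 h before reading; nearly all actives have a fitted effect of over 60% in size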
Giardia FBPA inh-2: confirmation of Giardia fructose-bisphosphate aldolase inhibitors; shares compounds with Giardia FBPA inh-1; purified Giardia aldolase enzyme activity, qHTS; Potency, µM (highest dose often 57.5 µM), usual class: inhibitors; hit rate 5% among 1,500; AID 2787; also: nearly all actives have a fitted effect of over 45% in size
Rabbit FBPA inh: selectivity test for Giardia aldolase inhibitors: rabbit aldolase; AID 2794; Potency, µM (doses to about 57.5 µM), hits mostly inhibitors; shares compounds with Giardia FBPA inh-1; hit rate 4% among 1,500; Rabbit muscle FBPA enzyme inhibition, selectivity counter-screen; also: nearly all actives have a fitted effect of over 60% in size
Target sequence (P00883 whole entry, looked up): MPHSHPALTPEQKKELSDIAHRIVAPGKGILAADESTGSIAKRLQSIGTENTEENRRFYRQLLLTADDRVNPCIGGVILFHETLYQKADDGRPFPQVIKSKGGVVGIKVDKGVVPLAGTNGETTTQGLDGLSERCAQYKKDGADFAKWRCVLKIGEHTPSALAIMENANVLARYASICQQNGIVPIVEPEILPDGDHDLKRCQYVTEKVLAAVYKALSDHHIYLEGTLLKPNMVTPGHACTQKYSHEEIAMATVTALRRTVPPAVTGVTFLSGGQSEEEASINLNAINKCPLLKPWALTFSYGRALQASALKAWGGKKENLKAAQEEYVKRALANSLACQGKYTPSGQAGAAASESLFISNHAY
GAPDH coupling: counter-screen for Giardia aldolase inhibitors: GAPDH coupling enzyme; shares compounds with Giardia FBPA inh-1; GAPDH coupling enzyme counterscreen, biochemical, qHTS; Potency, µM (highest dose often 57.5 µM), usual class: inhibitors; hit rate 6% among 1,500; also: nearly all actives have a fitted effect of over 55% in size
Numbers stand for hits; i = inactive; ? = inconclusive; nt = no result shown; ! = not active in a repeat; [ ] = remark or other dose. Only a selection was taken, and hits are over-represented in it overall. Unless noted, calls follow the shape of the dose curve; as a rule, active = well fitted curve in the direction sought with a large enough effect; inconclusive = small, poorly fitted or top-dose-only effect, or another doubt; inactive = no such curve, though single readings can be large; an effect the other way counts as inactive or inconclusive.

SMILES | CHX counter | Sm TGR inh | Shiga toxin inh | TbPYK inhibitor | LmPK inhibitor | Giardia FBPA inh-1 | Giardia growth | Mammal cell tox | Giardia FBPA inh-2 | Rabbit FBPA inh | GAPDH coupling
CCc1nnc(NC(=O)CN2CCN(CC)CC2)s1 | i | i | i | i | i | 3.55µM | i[10.4 µM] | i | i | i | i
COc1ccc(C2CC(=O)N3CN(c4ccccc4F)CSC3=C2C#N)cc1OC (stereo not drawn) | i | ? | i | 3.16µM | i | 2.81µM | ? | i | ? | 31.6µM | ?
CCN(CC)c1nc(N2CCN(CCO)CC2)nc2ccccc12 | i | i | i | i | i | 12.6µM | i | i | i | i | i
S=c1[nH]nc(-c2ccn[nH]2)n1-c1ccccc1Cl | 28.1 | i | 72.3 | ? | ? | 19.9µM | 44.7µM | i | i | i | i
COc1ccc(C(CC(=O)NCc2ccccc2Cl)N2Cc3ccccc3C2=O)cc1OC (stereo not drawn) | nt | i | nt | i | nt | nt | nt | nt | nt | nt | nt
CCc1nnc(NC(=O)CN2CCCC(C)C2)s1 (stereo not drawn) | i | i | i | i | i | 3.98µM | i[10.4 µM] | i | i | i | i
Cc1ccc(C(C)C)c(OCC(=O)NN=C(CCl)CCl)c1 | i | ? | i | nt | i | 16µM | ? | i | i | i | i
Cn1c(=O)c2cc(S(=O)(=O)Nc3ccc4c(c3)OCO4)ccc2n(C)c1=O | i | i | i | i | i | i | nt | nt | nt | nt | nt
COc1ccc(NC(=O)COc2ccccc2Cc2ccccc2)cc1S(=O)(=O)N1CCOCC1 | nt | ? | nt | i | nt | nt | nt | nt | nt | nt | nt
CCCc1nc2c(c(=O)c3ccccc3n2C)c(=O)n1-c1ccc(F)cc1 | i | i | i | i | i | i | nt | nt | nt | nt | nt
O=C(O)CNC(=O)CCCn1nnc2ccccc2c1=O | i | i | i | i | i | i | nt | nt | nt | nt | nt
CSCCC(=O)Nc1nc(-c2ccccn2)cs1 | 21 | i | i | i | i | 16µM | 14µM | i | i | i | i
N#CCCN(Cc1cccnc1)C(=S)NC(=O)c1ccc(S(=O)(=O)N2CCCC2)cc1 | i | i | i | ? | i | 7.92µM | i | i | i | i | i
COc1cccc(C2=CC(c3ccccc3F)n3c(nc4ccccc43)N2)c1 (stereo not drawn) | nt | i | nt | i | nt | nt | nt | nt | nt | nt | nt
CCOc1ccccc1NS(=O)(=O)c1c(C)noc1C | i | i | i | i | i | 12.6µM | i | i | ? | ? | 39.8µM
Cc1nc(NC(=S)NC(=O)c2ccco2)sc1C(=O)N(C)C | 32 | i | i | i | i | 10µM | i | i | i | i | i
CCCCn1c(CNC(=O)C23CC4CC(CC(C4)C2)C3)nnc1SCC(=O)Nc1ccccc1 | nt | i | nt | i | nt | nt | nt | nt | nt | nt | nt
Cc1ccc2c(CN3CCC(C(N)=O)CC3)cc(=O)oc2c1C | i | i | i | i | i | i | nt | nt | nt | nt | nt
CCc1ccccc1NC(=O)c1noc2c1CC(C(C)(C)C)CC2 (stereo not drawn) | nt | i | nt | i | nt | nt | nt | nt | nt | nt | nt
COc1ccc(CN2CCNCC2)c(OC)c1OC | i | ? | i | i | i | 22µM! | i[10.4 µM] | i | i | i | i
CCOC(=O)c1sc(NC(=O)CN2CC(C)OC(C)C2)nc1C (stereo not drawn) | i | i | i | i | i | i | nt | nt | nt | nt | nt
NC1=NC(c2cccc(Cl)c2)n2c(nc3ccccc32)N1 (stereo not drawn) | nt | i | nt | i | nt | nt | nt | nt | nt | nt | nt
FC(F)(F)c1nnc2c(Sc3ccc(Cl)cc3)nc3ccccc3n12 | i | i | i | i | i | i | nt | nt | nt | nt | nt
C/C(=N\NC(N)=S)c1ccc2c(c1)OCCO2 | 26.5 | i | 42.9 | i | i | 17.7µM | ? | i | i | i | i
CCOc1ccc(C2C(C(N)=O)=C(C)Nc3nc(-c4ccc(OC)cc4)nn32)cc1 (stereo not drawn) | nt | i | nt | i | nt | nt | nt | nt | nt | nt | nt
